Assay results taken from PubChem BioAssay (Tox21).
Where “and” joins values, the source holds several entries; their conditions need not be identical. Equal values may be shown once. Unmarked numbers belong to inactive results. Results filed as inconclusive are left out. Where a call stands in place of a potency, no number is given. Calls of active or inactive are those of the source. Unless noted, calls follow the shape of the dose curve; as a rule, active = well fitted curve in the direction sought with a large enough effect in the repeat runs; inconclusive = weak or mixed curves; inactive = no such curve, though single readings can be large; an effect the other way counts as inactive or inconclusive.

Tests used:
[1] = qHTS assay to identify small molecule antagonists of the estrogen related receptor (ERR) signaling pathway from Tox21 library - cell viability counter screen (AID 1224834); also: nearly all actives have a fitted effect of over 30% in size; also: potency is read from the fitted curve at half-maximal effect
Outline: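 ERR reporter cells were plated 6 h before compound addition, then exposed to test compounds in DMSO for 17.5 h at 37 C. Viability was read as CellTiter-Fluor fluorescence after a 30-minute incubation at 37 C.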

[2] = target: Luciferin 4-monooxygenase (Photinus pyralis) (UniProt P08659); assay: qHTS assay to identify small molecule inhibitors of firefly luciferase (AID 1224835); also: nearly all actives have a fitted effect of over 25% in size
Chain of Luciferin 4-monooxygenase (Photinus pyralis) (P08659 whole entry, looked up): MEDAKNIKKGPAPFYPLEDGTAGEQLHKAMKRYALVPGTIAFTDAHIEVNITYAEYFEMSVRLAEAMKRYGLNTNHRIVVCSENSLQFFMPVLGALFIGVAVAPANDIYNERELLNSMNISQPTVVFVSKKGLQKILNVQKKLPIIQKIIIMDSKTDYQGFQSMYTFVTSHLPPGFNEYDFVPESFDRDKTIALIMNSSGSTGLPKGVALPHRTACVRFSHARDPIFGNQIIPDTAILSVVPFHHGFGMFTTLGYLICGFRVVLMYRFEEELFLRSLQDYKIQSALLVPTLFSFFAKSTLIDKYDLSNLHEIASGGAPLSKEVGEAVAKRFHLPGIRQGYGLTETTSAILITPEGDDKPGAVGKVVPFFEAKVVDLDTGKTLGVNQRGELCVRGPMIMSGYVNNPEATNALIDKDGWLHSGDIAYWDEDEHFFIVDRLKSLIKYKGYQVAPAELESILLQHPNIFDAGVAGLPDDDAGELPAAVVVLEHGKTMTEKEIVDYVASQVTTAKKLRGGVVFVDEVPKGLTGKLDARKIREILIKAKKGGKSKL
Outline: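 Biochemical qHTS: compounds run as interplate titrations against purified firefly enzyme, with D-luciferin and ATP each at its KM concentration. Light output recorded by CCD imaging.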

[3] = qHTS assay to identify small molecule agonists of the constitutive androstane receptor (CAR) signaling pathway - cell viability counter screen (AID 1224836); also: nearly all actives have a fitted effect of over 45% in size; also: potency is read from the fitted curve at half-maximal effect
Outline: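 23 h treatment, 37 C, 5% CO2. Cell line: HepG2 stably expressing hCAR with a CYP2B6-2.2kb construct. Co-treatment: PK11195, 0.75 uM final. Read-out: CellTiter-Fluor fluorescence intensity.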

[4] = qHTS assay to identify small molecule antagonists of the constitutive androstane receptor (CAR) signaling pathway - cell viability counter screen (AID 1224837); also: nearly all actives have a fitted effect of over 45% in size; also: potency is read from the fitted curve at half-maximal effect
Outline: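 HepG2 cells stably expressing hCAR and a CYP2B6-2.2kb reporter were plated and pre-incubated 4 hr at 37 C/5% CO2, then given compounds at 15 concentrations plus 50 nM CITCO (final). After 23 hr, viability was read by CellTiter-Fluor fluorescence.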

[5] = target: Nuclear receptor subfamily 1 group I member 3 (Homo sapiens) (UniProt Q14994); assay: qHTS assay to identify small molecule antagonists of the constitutive androstane receptor (CAR) signaling pathway (AID 1224838); also: nearly all actives have a fitted effect of over 40% in size; also: potency is read from the fitted curve at half-maximal effect
Chain of Nuclear receptor subfamily 1 group I member 3 (Homo sapiens) (Q14994 whole entry, looked up): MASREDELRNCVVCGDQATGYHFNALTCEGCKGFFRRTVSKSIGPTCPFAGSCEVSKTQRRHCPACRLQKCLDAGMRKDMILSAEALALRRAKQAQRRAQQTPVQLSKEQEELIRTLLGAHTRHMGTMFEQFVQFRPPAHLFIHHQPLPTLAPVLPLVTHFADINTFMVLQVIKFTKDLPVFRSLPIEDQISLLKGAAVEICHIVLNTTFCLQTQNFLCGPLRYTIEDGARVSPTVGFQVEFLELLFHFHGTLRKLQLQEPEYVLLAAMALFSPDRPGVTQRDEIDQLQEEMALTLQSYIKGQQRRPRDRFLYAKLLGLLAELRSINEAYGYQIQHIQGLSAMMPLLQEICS
Outline: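 HepG2 cells stably co-transfected with hCAR and a CYP2B6-2.2kb luciferase reporter were seeded 4 h before compound addition at 15 concentrations. Cells were stimulated with 50 nM CITCO (final) for 24 h at 37 C; luciferase luminescence was then read.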

[6] = target: Nuclear receptor subfamily 1 group I member 3 (Homo sapiens) (UniProt Q14994); assay: qHTS assay to identify small molecule agonists of the constitutive androstane receptor (CAR) signaling pathway (AID 1224839);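 also: HepG2 cells stably carrying human CAR and a CYP2B6 luciferase reporter; nearly all actives have a fitted effect of over 15% in size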
Outline: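 Compounds tested at 15 concentrations on HepG2 cells stably harbouring hCAR and CYP2B6-2.2kb reporter constructs, co-treated with PK11195 (0.75 uM final), 24 h at 37 C; luminescent reporter signal quantified.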

[7] = qHTS assay to identify small molecule antagonists of the estrogen related receptor signaling pathway with the pleiotropic PPARgamma coactivator (PGC) from Tox21 10K library (AID 1224841; call rule not given here; also: actives are mostly falling curves and most rising ones were filed inactive; nearly all actives have a fitted effect of over 50% in size; also: potency is read from the fitted curve at half-maximal effect)
Outline: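 PGC/ERR reporter cells were seeded at 2,000 cells/well and held 6 hours at 37 C/5% CO2 before pin-tool addition of compounds in DMSO. After 18 hours at 37 C, One-Glo was added and luminescence read after 30 minutes at room temperature.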

[8] = qHTS assay to identify small molecule agonists of the estrogen related receptor signaling pathway with the pleiotropic PPARgamma coactivator (PGC) from Tox21 10K library (AID 1224842); also: nearly all actives have a fitted effect of over 15% in size
Outline: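 PGC/ERR reporter cell line, 2,000 cells per well, incubated 6 h at 37 C before 23 nL compound in DMSO was added. After 18 h at 37 C, One-Glo luminescence read following 30 min at room temperature.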

[9] = target: Thyrotropin receptor (Homo sapiens) (UniProt P16473); assay: qHTS assay to identify small molecule agonists of the thyroid stimulating hormone receptor (TSHR) signaling pathway (AID 1224843; calls by dose curve; also: nearly all actives have a fitted effect of over 45% in size)
Chain of Thyrotropin receptor (Homo sapiens) (P16473 whole entry, looked up): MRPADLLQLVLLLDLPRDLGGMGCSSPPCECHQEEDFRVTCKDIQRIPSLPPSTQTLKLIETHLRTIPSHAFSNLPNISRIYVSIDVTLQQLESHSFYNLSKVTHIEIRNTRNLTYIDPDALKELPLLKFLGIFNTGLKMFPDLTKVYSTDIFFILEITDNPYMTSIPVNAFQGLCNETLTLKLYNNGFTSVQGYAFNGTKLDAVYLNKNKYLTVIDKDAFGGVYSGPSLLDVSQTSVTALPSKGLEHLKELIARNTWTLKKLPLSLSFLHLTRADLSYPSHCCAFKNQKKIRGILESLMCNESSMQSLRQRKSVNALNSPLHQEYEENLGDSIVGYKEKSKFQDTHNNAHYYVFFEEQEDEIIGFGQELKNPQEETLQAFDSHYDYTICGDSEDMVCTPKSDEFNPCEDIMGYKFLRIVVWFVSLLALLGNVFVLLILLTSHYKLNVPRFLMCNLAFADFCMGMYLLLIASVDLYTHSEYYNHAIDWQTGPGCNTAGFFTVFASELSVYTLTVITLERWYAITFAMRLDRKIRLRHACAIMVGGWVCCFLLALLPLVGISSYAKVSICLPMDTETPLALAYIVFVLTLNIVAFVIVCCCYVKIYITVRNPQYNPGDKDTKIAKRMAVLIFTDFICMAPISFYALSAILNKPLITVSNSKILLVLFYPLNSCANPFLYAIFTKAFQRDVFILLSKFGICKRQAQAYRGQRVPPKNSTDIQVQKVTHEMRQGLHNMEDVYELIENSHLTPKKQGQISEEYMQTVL
Outline: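 Steps: seed 800 TSHR-HEK293 cells per well; add test compound and hold 30 min at ambient temperature; dispense cAMP-d2 then anti-cAMP cryptate; incubate 1 h at ambient; measure fluorescence intensity.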

[10] = qHTS assay to identify small molecule agonists of the hypoxia (HIF-1) signaling pathway - cell viability counter screen (AID 1224844; calls by dose curve; also: nearly all actives have a fitted effect of over 50% in size; also: potency is read from the fitted curve at half-maximal effect)
Outline: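 HRE-bla ME-180 cells in medium with 0.5% dialyzed FBS were preincubated 5 hrs at 37C, exposed to compounds for 17 hrs, then viability was read as CellTiter-Glo luminescence after 30 min at room temperature, in the reporter wells.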

[11] = qHTS assay to identify small molecule agonists of H2AX (AID 1224845; active = well fitted activation curve with a large enough effect in the signal ratio in the repeat runs, not every such curve was filed as active; the % refers to the signal ratio)
Outline: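 Wild-type CHO-K1 cells, plated overnight, exposed 3hr at 37C to 15 concentrations (0.76% DMSO final). Lysed, then HTRF anti-pH2AX (S139) cryptate and anti-H2AX-d2 antibodies, 24 hr room temperature; 665/620 nm emission read.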

[12] = qHTS assay to identify small molecule agonists of H2AX - cell viability counter screen (AID 1224847; calls by dose curve; also: nearly all actives have a fitted effect of over 30% in size; also: potency is read from the fitted curve at half-maximal effect)
Outline: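 Compounds tested at 15 concentrations were incubated 3 hr at 37C with wild-type CHO-K1 cells; cellular ATP-based luminescence (CellTiter-Glo) indicated viability.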

[13] = qHTS assay to identify small molecule antagonists of the estrogen related receptor (ERR) signaling pathway from Tox21 library (AID 1224848); also: nearly all actives have a fitted effect of over 50% in size; also: potency is read from the fitted curve at half-maximal effect
Outline: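 Luminescent reporter read-out (ONE-Glo) from NTP's ERR cell line after 18 h treatment at 37 C with DMSO-dissolved Tox21 compounds; cells pre-plated 6 h beforehand at 2,000 per well.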

[14] = qHTS assay to identify small molecule agonists of the estrogen related receptor (ERR) signaling pathway from Tox21 library (AID 1224849; calls by dose curve; also: nearly all actives have a fitted effect of over 15% in size); details: ERR reporter cell line, ONE-Glo luciferase, 18 h; at 92.4 µM (top of the series) unless noted
Outline: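 ERR reporter cell line (NTP) seeded, rested 6 h at 37 C/5% CO2, then pinned with Tox21 compounds in DMSO. After 18 h at 37 C, ONE-Glo luciferase luminescence was read following 30 min at room temperature.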

[15] = qHTS RealTime-Glo MT Cell Viability Assay in HepG2 cells - 24 hour (AID 1224867); also: nearly all actives have a fitted effect of over 50% in size; also: potency is read from the fitted curve at half-maximal effect
Outline: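 Compound treatment began 5 h after plating HepG2 cells (600/well) with NanoLuc luciferase and prosubstrate. Plates stayed at 37 C for 40 h; luminescence was captured at six time points, 0 h through 40 h.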

[16] = qHTS RealTime-Glo MT Cell Viability Assay in HEK293 cells - 32 hour (AID 1224868); also: nearly all actives have a fitted effect of over 50% in size; also: potency is read from the fitted curve at half-maximal effect
Outline: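 Quantitative high-throughput screen of the Tox21 10K library in HEK293: cells and RealTime-Glo reagents plated together, compound added at 5 h, luminescence monitored through 40 h at 37 C.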

[17] = A CellTox Green Cytotoxicity Assay to monitor cytotoxicity in HEK293 cells - 0 hour (AID 1224869); also: nearly all actives have a fitted effect of over 50% in size
Outline: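 HEK293 cells premixed with CellTox Green dye were seeded at 600 cells/well and left 5 h at 37 C/5% CO2 before pin transfer of 23 nL compound in DMSO. Fluorescence from dye bound to dead-cell DNA was read during 40 h treatment.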

[18] = qHTS RealTime-Glo MT Cell Viability Assay in HepG2 cells - 40 hour (AID 1224870); also: nearly all actives have a fitted effect of over 50% in size; also: potency is read from the fitted curve at half-maximal effect
Outline: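 HepG2 cells (600/well) mixed with RealTime-Glo MT reagent, settled 5 h at 37 C/5% CO2 before compound addition. Nonlytic NanoLuc luminescence from viable-cell prosubstrate reduction read repeatedly during 40 h treatment at 37 C.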

[19] = qHTS assay to identify small molecule antagonists of the estrogen related receptor signaling pathway with the pleiotropic PPARgamma coactivator (PGC) from Tox21 10K library - cell viability counter screen (AID 1224840; active = well fitted cell-killing curve with a large enough effect in the repeat runs, not every such curve was filed as active; also: nearly all actives have a fitted effect of over 40% in size; also: potency is read from the fitted curve at half-maximal effect)
Outline: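 PGC/ERR cells were seeded at 2,000 cells/well and left 6 hours at 37 C/5% CO2 before pin-tool addition of compounds in DMSO. After 17.5 hours at 37 C, CellTiter-Fluor was added and fluorescence read 30 minutes later.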

[20] = qHTS assay to identify small molecule agonists of the hypoxia (HIF-1) signaling pathway (AID 1224846; active = well fitted activation curve with a large enough effect in the signal ratio in the repeat runs, not every such curve was filed as active; the % refers to the signal ratio)
Outline: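 HRE-bla ME-180 cells (beta-lactamase reporter under hypoxia response element) were plated at 2,000 cells/well in medium with 0.5% dialyzed FBS, rested 5 hrs, then given compounds in DMSO for 17 hrs at 37C, 5% CO2. Reporter induction was read with CCF4-AM FRET substrate.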

Compound | Potency [1] | Potency [2] | Potency [3] | Potency [4] | Potency [5] | Potency [6] | Potency [7] | Potency [8] | Potency [9] | Potency [10] | Potency [11] | Potency [12] | Potency [13] | activity change, positive = activation [14] | Potency [15] | Potency [16] | Potency [17] | Potency [18] | Potency [19] | outcome [20]
O=C(O)C(F)(F)C(F)(F)C(F)(F)C(F)(F)C(F)(F)C(F)(F)C(F)(F)C(F)(F)C(F)(F)F | inactive | inactive | inactive | inactive | inactive | inactive | inactive | inactive | inactive | 13.8 µM (active) | inactive | inactive | inactive | 3.44% | inactive | inactive | inactive | inactive |  | 
[CH3][Sn]([CH3])([Cl])[Cl] | 62.1 µM (active) | inactive | inactive | inactive | inactive | inactive | 69.7 µM (active) and 43.3 µM (active) | inactive |  |  | inactive |  |  | -70.4% and -43.3% | inactive |  | inactive | inactive | inactive | 
IC(I)=C(I)I | 27.3 µM (active) | inactive | 30.6 µM (active) | 27.3 µM (active) | 12.2 µM (active) | inactive | 21.7 µM (active) | inactive |  | 11 µM (active) |  | 31.8 µM (active) | 19.3 µM (active) | -75.2% | 0.549 µM (active) | 6.92 µM (active) | inactive | 0.347 µM (active) | 24.3 µM (active) | 
N#CCc1ccccc1 | inactive | inactive | inactive | inactive | inactive | inactive |  |  | inactive | inactive | inactive | inactive |  |  | inactive |  | inactive | inactive | inactive | inactive
N#Cc1ccc(Cl)cc1 | inactive | inactive | inactive | inactive | inactive | inactive | inactive | inactive | inactive |  | inactive | inactive | inactive | 0.802% |  |  | inactive | inactive | inactive | inactive
C=CC(=O)OC(C)(C)C | inactive | inactive | inactive | inactive | inactive |  |  |  | inactive | inactive | inactive | inactive |  |  | inactive |  | inactive | inactive | inactive | inactive
CC(C)(CCl)C(=O)Cl | inactive | inactive | inactive | inactive |  | inactive |  |  | inactive | inactive | inactive | inactive |  |  | inactive |  | inactive |  | inactive | inactive
C=CC(=O)NCNC(=O)C=C | inactive | inactive | inactive | inactive |  | inactive | inactive |  | inactive | inactive | inactive | inactive | inactive | 36.6% (active) | inactive | inactive | inactive | inactive |  | inactive
